Results as given in PubChem BioAssay (EPA / NIEHS).
Active and inactive are the calls of the source. How the source made its calls: active means hit-call score of the fitted dose curve at least 0.9, where 1 is the maximum; inactive means score below 0.9.

How the values were obtained:
[1] = ATG_GLI_CIS: Attagene CIS-FACTORIAL HepG2 Assay for human Zinc Finger Protein GLI1 (AID 2282945); details: HepG2, Attagene cis-factorial reporter mRNA, GLI element; actives raise or lower the signal
Outline: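 HepG2 cells transiently transfected with cis-promoter multiplexed reporter units report endogenous transcription factor activity. After 24 h chemical exposure, reporter mRNA was quantified by RT-PCR, 6-FAM labelling, HpaI digestion and capillary electrophoresis, with bidirectional fitting against DMSO.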

[2] = biological target: Bile acid receptor (Homo sapiens) (UniProt Q96RI1); experiment: ATG_IR1_CIS: Attagene CIS-FACTORIAL HepG2 Assay for human Nuclear Receptor Subfamily 1 Group H Member 4 (NR1H4), IR1 submotif (AID 2282946); details: IR1 reporter transcription, actives raise or lower the signal
Sequence of Bile acid receptor (Homo sapiens) (Q96RI1 whole entry, looked up): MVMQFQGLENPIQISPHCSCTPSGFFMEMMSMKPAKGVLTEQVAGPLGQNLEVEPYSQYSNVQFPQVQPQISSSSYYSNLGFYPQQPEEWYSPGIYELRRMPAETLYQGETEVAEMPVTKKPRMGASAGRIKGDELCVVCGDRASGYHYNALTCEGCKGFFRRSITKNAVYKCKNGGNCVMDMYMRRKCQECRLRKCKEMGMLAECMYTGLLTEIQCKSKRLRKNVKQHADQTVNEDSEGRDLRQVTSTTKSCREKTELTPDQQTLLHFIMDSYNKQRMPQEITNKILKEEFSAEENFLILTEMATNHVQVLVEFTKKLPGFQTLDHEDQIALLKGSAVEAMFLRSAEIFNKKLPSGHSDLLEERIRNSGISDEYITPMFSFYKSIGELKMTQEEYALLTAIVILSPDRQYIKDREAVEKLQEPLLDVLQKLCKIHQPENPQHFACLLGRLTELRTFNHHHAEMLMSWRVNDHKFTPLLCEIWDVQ
Outline: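 Transient MRTU transfection, HepG2; 24 h dosing; RNA → RT-PCR → 6-FAM primer extension → HpaI digest → capillary electrophoresis fluorescence. Gain/loss of signal fitted relative to DMSO.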

[3] = ATG_GRE_CIS: Attagene CIS-FACTORIAL HepG2 Assay for human Glucocorticoid Response Elements (GRE) (AID 2282947); details: HepG2 GRE cis-reporter, Attagene multiplex mRNA; actives raise or lower the signal
Outline: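 HepG2 cells transiently transfected with multiple cis-promoter reporter units measure endogenous TF activity; 24 h compound exposure. Reporter mRNA quantified by RT-PCR, FAM labelling, HpaI digestion and capillary electrophoresis; bidirectional fit vs DMSO baseline.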

[4] = ATG_ISRE_CIS: Attagene CIS-FACTORIAL HepG2 Assay for human Interferon Regulatory Factor 1 (IRF1) binding to an Interferon-Stimulated Response Element (ISRE) (AID 2282948); details: HepG2 ISRE cis-reporter (Attagene), mRNA transcription readout; actives raise or lower the signal
Outline: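 HepG2 cells transiently transfected with multiplexed cis-promoter reporter units; after 24 h compound exposure, reporter mRNA quantified by RT-PCR, FAM labelling, HpaI digestion and capillary electrophoresis. Bidirectional fit versus DMSO baseline.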

[5] = ATG_M_32_CIS: Attagene CIS-FACTORIAL HepG2 Assay for M32 Transcription Factor (Internal Marker) (AID 2282949); details: HepG2 Attagene cis-factorial M32 reporter, mRNA; actives raise or lower the signal;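 further: background control marker of the multiplexed CIS panel rather than a real target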
Outline: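 Internal background marker read-out: RT-PCR/capillary electrophoresis fluorescence of reporter transcripts from transiently transfected HepG2 cells after 24 h chemical exposure. Activity fitted bidirectionally relative to DMSO negative control.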

[6] = ATG_M_06_CIS: Attagene CIS-FACTORIAL HepG2 Assay for M06 Transcription Factor (Internal Marker) (AID 2282950); details: HepG2 Attagene CIS-FACTORIAL M06 internal marker reporter; actives raise or lower the signal
Outline: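 One of many multiplexed endpoints: HepG2 reporter mRNA after 24 h dosing, detected by RT-PCR and capillary electrophoresis fluorescence; gain or loss of signal analysed against DMSO.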

[7] = biological target: Hypoxia-inducible factor 1-alpha (Homo sapiens) (UniProt Q16665); experiment: ATG_HIF1a_CIS: Attagene CIS-FACTORIAL HepG2 Assay for human Hypoxia Inducible Factor 1 (HIF1A) (AID 2282951); details: HepG2 Attagene cis-factorial HIF1a reporter transcription; actives raise or lower the signal
Sequence of Hypoxia-inducible factor 1-alpha (Homo sapiens) (Q16665 whole entry, looked up): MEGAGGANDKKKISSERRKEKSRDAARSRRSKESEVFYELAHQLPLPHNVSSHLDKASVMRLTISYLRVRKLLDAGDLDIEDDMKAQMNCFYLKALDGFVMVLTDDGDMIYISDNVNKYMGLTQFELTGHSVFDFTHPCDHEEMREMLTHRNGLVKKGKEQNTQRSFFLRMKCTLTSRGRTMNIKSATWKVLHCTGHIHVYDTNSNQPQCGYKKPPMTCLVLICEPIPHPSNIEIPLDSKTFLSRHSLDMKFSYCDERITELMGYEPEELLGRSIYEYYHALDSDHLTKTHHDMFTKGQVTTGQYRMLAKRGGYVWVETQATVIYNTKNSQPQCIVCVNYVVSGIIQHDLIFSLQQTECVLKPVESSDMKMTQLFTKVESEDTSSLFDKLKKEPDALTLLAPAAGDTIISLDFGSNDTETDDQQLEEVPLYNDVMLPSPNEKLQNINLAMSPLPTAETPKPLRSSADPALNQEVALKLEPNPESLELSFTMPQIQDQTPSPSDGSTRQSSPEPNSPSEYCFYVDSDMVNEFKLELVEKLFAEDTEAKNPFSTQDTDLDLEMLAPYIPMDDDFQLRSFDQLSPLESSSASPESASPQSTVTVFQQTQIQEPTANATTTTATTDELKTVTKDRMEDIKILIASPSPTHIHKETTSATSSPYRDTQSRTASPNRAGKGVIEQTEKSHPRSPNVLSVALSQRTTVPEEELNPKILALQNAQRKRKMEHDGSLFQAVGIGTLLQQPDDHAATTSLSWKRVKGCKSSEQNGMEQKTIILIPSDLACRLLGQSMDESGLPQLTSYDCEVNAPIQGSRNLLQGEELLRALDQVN
Outline: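 Activity is fitted in both directions relative to DMSO. Reporter transcripts are read by RT-PCR, fluorescent primer extension and capillary electrophoresis after 24 h chemical treatment. The cells are HepG2 carrying transiently transfected cis-element-driven reporter units responding to endogenous factors.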

[8] = biological target: Hepatocyte nuclear factor 6 (Homo sapiens) (UniProt Q9UBC0); experiment: ATG_HNF6_CIS: Attagene CIS-FACTORIAL HepG2 Assay for human Hepatocyte Nuclear Factor 6 (HNF6) (AID 2282952); details: HepG2 Attagene cis-factorial HNF6 reporter transcription; actives raise or lower the signal
Sequence of Hepatocyte nuclear factor 6 (Homo sapiens) (Q9UBC0 whole entry, looked up): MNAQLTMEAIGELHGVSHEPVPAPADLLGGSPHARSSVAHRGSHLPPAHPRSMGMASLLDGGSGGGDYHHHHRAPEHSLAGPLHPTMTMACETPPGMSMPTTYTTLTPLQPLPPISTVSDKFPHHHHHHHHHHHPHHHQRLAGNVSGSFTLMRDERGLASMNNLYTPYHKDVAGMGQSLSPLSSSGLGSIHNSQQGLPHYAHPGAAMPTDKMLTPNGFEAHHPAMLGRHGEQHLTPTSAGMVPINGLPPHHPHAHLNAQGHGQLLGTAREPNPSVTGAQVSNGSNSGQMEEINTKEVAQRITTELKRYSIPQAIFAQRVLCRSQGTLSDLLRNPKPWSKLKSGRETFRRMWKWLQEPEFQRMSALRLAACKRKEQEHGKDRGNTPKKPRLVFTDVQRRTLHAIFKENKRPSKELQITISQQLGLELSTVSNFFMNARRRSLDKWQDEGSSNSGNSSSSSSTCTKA
Outline: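 HepG2 cells transiently transfected with cis-element-driven multiple reporter transcription units, dosed 24 h; reporter mRNA quantified by RT-PCR, FAM primer extension, HpaI digestion and capillary electrophoresis; bidirectional fit versus DMSO baseline.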

[9] = biological target: Heat shock factor protein 1 (Homo sapiens) (UniProt Q00613); experiment: ATG_HSE_CIS: Attagene CIS-FACTORIAL HepG2 Assay for human Heat Shock Transcription Factor 1 (HSE) (AID 2282953); details: HepG2 HSE cis-reporter, Attagene RNA transcription; actives raise or lower the signal
Sequence of Heat shock factor protein 1 (Homo sapiens) (Q00613 whole entry, looked up): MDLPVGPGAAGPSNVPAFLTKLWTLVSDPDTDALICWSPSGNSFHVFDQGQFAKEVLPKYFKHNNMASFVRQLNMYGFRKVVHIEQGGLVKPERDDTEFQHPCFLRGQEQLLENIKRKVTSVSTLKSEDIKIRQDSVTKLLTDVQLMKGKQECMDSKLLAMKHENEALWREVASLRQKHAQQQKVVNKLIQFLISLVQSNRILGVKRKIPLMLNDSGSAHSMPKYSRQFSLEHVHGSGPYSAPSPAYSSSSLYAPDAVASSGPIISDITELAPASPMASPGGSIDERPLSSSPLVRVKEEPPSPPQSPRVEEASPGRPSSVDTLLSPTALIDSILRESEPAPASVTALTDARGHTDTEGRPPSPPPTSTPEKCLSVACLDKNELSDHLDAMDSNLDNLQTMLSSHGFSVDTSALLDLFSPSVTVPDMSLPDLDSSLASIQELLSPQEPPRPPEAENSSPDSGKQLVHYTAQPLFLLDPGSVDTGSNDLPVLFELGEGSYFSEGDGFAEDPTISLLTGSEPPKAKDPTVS
Outline: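 Using HepG2 with transfected cis-driven reporter constructs, compound effects on endogenous factor activity are scored as reporter mRNA change at 24 h. Detection: RT-PCR, HpaI digestion, capillary electrophoresis; bidirectional fitting to DMSO.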

[10] = ATG_PBREM_CIS: Attagene CIS-FACTORIAL HepG2 Assay for human Phenobarbital-responsive Enhancer Module (PBREM) (AID 2282955); details: HepG2 PBREM cis-reporter, Attagene multiplexed transcription; actives raise or lower the signal
Outline: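 Endogenous transcription factor activity was read from reporter transcripts in transiently transfected human HepG2 liver cells after 24 h dosing. RT-PCR products were fluorescently labelled, HpaI-cut and sized by capillary electrophoresis; activity fitted bidirectionally against DMSO baseline.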

[11] = biological target: Paired box protein Pax-6 (Homo sapiens) (UniProt P26367); experiment: ATG_Pax6_CIS: Attagene CIS-FACTORIAL HepG2 Assay for human Paired Box 6 (PAX6) (AID 2282956); details: HepG2 CIS-FACTORIAL PAX6 reporter transcription, RNA readout; actives raise or lower the signal
Sequence of Paired box protein Pax-6 (Homo sapiens) (P26367 whole entry, looked up): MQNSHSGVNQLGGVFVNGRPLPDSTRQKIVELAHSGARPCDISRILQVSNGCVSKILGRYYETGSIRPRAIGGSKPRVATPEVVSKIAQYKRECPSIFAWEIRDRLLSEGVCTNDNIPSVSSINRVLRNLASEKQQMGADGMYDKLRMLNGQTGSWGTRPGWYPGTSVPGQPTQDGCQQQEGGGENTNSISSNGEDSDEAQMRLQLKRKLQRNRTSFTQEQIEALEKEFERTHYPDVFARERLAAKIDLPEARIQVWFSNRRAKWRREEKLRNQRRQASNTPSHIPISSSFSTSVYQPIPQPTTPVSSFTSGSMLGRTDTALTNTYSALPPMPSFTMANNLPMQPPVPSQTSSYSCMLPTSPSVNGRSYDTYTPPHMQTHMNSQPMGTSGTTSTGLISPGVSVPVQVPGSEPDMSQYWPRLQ
Outline: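 HepG2 cells transiently transfected with multiplexed cis-promoter reporter units (endogenous TF activity) were dosed for 24 h. Reporter mRNA was quantified by RT-PCR, 6-FAM labeling, HpaI digestion and capillary electrophoresis; bidirectional fitting versus DMSO baseline.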

[12] = ATG_PXRE_CIS: Attagene CIS-FACTORIAL HepG2 Assay for human Pregnane X Receptor Element (PXRE) (AID 2282957); details: HepG2 Attagene CIS-FACTORIAL PXRE reporter, mRNA; actives raise or lower the signal
Outline: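 HepG2 cells transiently transfected with cis-regulated multiple reporter transcription units; endogenous factor activity measured as reporter mRNA 24 h after dosing. RT-PCR, fluorescent primer extension, HpaI digestion, capillary electrophoresis; bidirectional fit versus DMSO baseline.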

[13] = ATG_PPRE_CIS: Attagene CIS-FACTORIAL HepG2 Assay for human Peroxisome Proliferator-activated Response Element (PPRE) (AID 2282958); details: HepG2 PPRE cis-element reporter, Attagene transcription factor profiling; actives raise or lower the signal
Outline: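 Endogenous PPRE-driven transcription is measured in HepG2 cells carrying transfected multi-reporter constructs. Reporter transcripts are quantified by RT-PCR, HpaI digestion and capillary electrophoresis 24 h after dosing. DMSO baseline, bidirectional fit.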

[14] = ATG_RORE_CIS: Attagene CIS-FACTORIAL HepG2 Assay for human RAR-related Orphan Receptor Element (RORE) (AID 2282959); details: HepG2 Attagene cis-factorial RORE reporter, mRNA; actives raise or lower the signal
Outline: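 RORE reporter transcripts reflecting endogenous factor activity were read after 24 h compound exposure of transfected HepG2 cells, using reverse transcription, PCR, fluorescent labelling and capillary electrophoresis sizing. Gain or loss fitted against DMSO.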

[15] = ATG_Sox_CIS: Attagene CIS-FACTORIAL HepG2 Assay for human SRY-box transcription factor (SOX) (AID 2282960); details: HepG2 Attagene cis-factorial SOX reporter, mRNA; actives raise or lower the signal
Outline: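 Reporter transcripts, measured by RT-PCR and capillary electrophoresis of labelled fragments, report endogenous SOX transcription factor activity. Transiently transfected human HepG2 cells receive chemical for 24 h; changes in either direction are fitted relative to DMSO.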

[16] = biological target: Transcription factor Sp1 (Homo sapiens) (UniProt P08047); experiment: ATG_Sp1_CIS: Attagene CIS-FACTORIAL HepG2 Assay for human Specificity Protein 1 (Sp1) (AID 2282961); details: HepG2 Sp1 cis-reporter transcription, actives raise or lower the signal
Sequence of Transcription factor Sp1 (Homo sapiens) (P08047 whole entry, looked up): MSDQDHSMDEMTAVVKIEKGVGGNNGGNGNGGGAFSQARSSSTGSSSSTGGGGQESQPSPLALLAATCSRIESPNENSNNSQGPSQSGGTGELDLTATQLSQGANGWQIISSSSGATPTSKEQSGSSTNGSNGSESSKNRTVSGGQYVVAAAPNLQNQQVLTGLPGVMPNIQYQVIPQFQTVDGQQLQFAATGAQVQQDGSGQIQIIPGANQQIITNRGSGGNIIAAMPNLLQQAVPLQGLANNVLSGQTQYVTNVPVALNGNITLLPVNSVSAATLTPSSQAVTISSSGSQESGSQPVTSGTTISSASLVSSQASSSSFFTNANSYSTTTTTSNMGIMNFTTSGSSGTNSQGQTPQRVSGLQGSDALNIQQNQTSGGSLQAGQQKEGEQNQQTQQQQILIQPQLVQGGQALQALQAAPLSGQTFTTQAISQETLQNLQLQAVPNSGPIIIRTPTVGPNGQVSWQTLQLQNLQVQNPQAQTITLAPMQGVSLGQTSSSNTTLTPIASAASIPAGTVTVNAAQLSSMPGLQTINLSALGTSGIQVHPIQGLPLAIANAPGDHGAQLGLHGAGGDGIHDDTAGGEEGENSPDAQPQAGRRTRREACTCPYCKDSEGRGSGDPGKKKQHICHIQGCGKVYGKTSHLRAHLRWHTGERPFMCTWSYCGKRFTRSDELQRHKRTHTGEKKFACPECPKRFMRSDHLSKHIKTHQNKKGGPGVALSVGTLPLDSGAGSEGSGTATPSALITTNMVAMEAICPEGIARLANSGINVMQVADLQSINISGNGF
Outline: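 Read-out is reporter transcript level, measured by RT-PCR and fluorescent capillary electrophoresis after 24 h chemical treatment. System: transiently transfected HepG2 cells reporting endogenous transcription factor activity; gain or loss fitted against DMSO baseline.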

[17] = ATG_SREBP_CIS: Attagene CIS-FACTORIAL HepG2 Assay for human Sterol Regulatory Element Binding (SREBP) (AID 2282962); details: HepG2 Attagene cis-factorial SREBP reporter, mRNA; actives raise or lower the signal
Outline: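 HepG2 cells transiently transfected with multiplexed cis-element reporter units report endogenous transcription factor activity. After 24 h of chemical exposure, reporter mRNA was quantified by RT-PCR, 6-FAM labelling, HpaI digestion and capillary electrophoresis; bidirectional fits used DMSO as baseline.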

[18] = biological target: Signal transducer and activator of transcription 3 (Homo sapiens) (UniProt P40763); experiment: ATG_STAT3_CIS: Attagene CIS-FACTORIAL HepG2 Assay for human Signal Transducer and Activator of Transcription 3 (STAT3) (AID 2282963); details: HepG2, Attagene cis-factorial STAT3 reporter transcription; actives raise or lower the signal
Sequence of Signal transducer and activator of transcription 3 (Homo sapiens) (P40763 whole entry, looked up): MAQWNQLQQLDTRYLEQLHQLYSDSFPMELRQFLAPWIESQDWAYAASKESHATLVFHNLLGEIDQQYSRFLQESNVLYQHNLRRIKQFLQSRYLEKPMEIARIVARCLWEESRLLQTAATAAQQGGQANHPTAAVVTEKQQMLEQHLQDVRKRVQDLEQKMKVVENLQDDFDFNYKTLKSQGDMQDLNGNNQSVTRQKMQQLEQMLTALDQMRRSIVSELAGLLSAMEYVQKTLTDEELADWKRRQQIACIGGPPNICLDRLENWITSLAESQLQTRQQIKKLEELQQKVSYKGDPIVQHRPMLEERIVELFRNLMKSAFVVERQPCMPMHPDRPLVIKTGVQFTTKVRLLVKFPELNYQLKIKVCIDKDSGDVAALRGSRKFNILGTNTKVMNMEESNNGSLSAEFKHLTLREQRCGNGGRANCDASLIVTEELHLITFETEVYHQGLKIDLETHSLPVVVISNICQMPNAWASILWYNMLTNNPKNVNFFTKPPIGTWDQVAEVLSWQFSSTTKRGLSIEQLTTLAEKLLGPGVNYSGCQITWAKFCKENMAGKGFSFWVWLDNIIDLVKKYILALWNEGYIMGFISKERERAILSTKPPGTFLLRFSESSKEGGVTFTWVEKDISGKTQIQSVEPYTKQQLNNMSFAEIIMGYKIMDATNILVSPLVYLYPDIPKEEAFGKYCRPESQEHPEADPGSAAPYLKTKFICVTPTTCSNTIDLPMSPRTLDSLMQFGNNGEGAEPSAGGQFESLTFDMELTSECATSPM
Outline: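 HepG2 cells transiently transfected with cis-element-driven multiple reporter transcription units; after 24 h chemical exposure, reporter mRNA measured by RT-PCR, 6-FAM primer-extension labelling, HpaI digestion and capillary electrophoresis. Bidirectional fitting versus DMSO baseline.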

[19] = ATG_TA_CIS: Attagene CIS-FACTORIAL HepG2 Assay for human TA Basal Promoter (AID 2282964); details: HepG2 Attagene CIS-factorial TA basal promoter reporter; actives raise or lower the signal
Outline: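 Transient MRTU transfection of HepG2 preceded 24 h compound exposure. Reporter mRNA levels were then read by RT-PCR with capillary electrophoresis, and this background-control endpoint was fitted bidirectionally to DMSO.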

[20] = ATG_MRE_CIS: Attagene CIS-FACTORIAL HepG2 Assay for human Metal Responsive Element (MRE) (AID 2282954); details: HepG2 MRE cis-reporter transcription, Attagene multiplex; actives raise or lower the signal
Outline: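 HepG2 cells transiently transfected with multiple cis-element reporter units measure endogenous MTF1-driven transcription. After 24 h compound exposure, reporter mRNA is quantified by RT-PCR with 6-FAM labelling, HpaI digestion and capillary electrophoresis; bidirectional fits versus DMSO.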

Measured: AC50

CC(C)(C)C(=O)CC(=O)C(F)(F)C(F)(F)C(F)(F)F
inactive: [1] | [2] | [3] | [4] | [5] | [6] | [7] | [8] | [9] | [10] | [11] | [12] | [13] | [14] | [15] | [16] | [17] | [18] | [19]

CC(C)OC(=O)c1ccccc1C(=O)OC(C)C
inactive: [1] | [2] | [3] | [4] | [5] | [6] | [7] | [8] | [9] | [10] | [11] | [13] | [14] | [15] | [16] | [17] | [18] | [19]
active: [12] 3.7 µM

FC1CC(F)(F)C(F)(F)C1(F)F (stereo not given)
inactive: [1] | [2] | [3] | [4] | [5] | [6] | [7] | [8] | [9] | [20] | [10] | [11] | [12] | [13] | [15] | [16] | [17] | [18] | [19]

C=C(C)C(=O)OCCC(F)(F)C(F)(F)C(F)(F)C(F)(F)C(F)(C(F)(F)F)C(F)(F)F
inactive: [1] | [2] | [3] | [4] | [5] | [6] | [7] | [8] | [9] | [20] | [10] | [11] | [12] | [13] | [14] | [15] | [16] | [17] | [18] | [19]

CC(C)=CCCC(C)CCOC(=O)C(C)C (stereo not given)
inactive: [1] | [2] | [3] | [4] | [5] | [6] | [7] | [8] | [9] | [20] | [10] | [11] | [12] | [13] | [14] | [15] | [16] | [17] | [18] | [19]

CCCCC(CC)COP(=O)(O)OCC(CC)CCCC (stereo not given)
inactive: [1] | [2] | [3] | [4] | [5] | [6] | [7] | [8] | [9] | [20] | [10] | [11] | [15] | [16] | [17] | [18] | [19]
active: [12] 9.1 µM | [13] 5.45 µM

CO[Si](OC)(c1ccccc1)c1ccccc1
active: [12] 18.1 µM
inactive: [1] | [2] | [3] | [4] | [5] | [6] | [7] | [8] | [9] | [10] | [11] | [13] | [14] | [15] | [16] | [17] | [18] | [19]
